ChEMBL document CHEMBL4513146, “CO-ADD screening of Karazin Kharkiv National University (Ukraine) compounds”
Entries with a potency or affinity are not part of this list.

System: Candida albicans
Details: Concentration 32 ug.mL-1; ASSAY_TEST Inhibition of Fungal Growth; detection method Absorption (OD530)

| Compound | Inhibition [%] |
| --- | --- |
| COc1ccc(NC(=O)Cn2nc3ccc(SC(C)(C)C)nn3c2=O)cc1Cl | 3.69 |
| CC1CCCN(c2nccn3c(=O)n(CC(=O)Nc4ccc5c(c4)OCO5)nc23)C1 (centres undefined) | -0.45 |
| Cc1ccc(-c2ccc3nnc(CCC(=O)NCc4ccc(Br)cc4)n3n2)cc1 | 1.12 |
| Cc1ccc(Sc2nccn3c(=O)n(CC(=O)Nc4ccccc4Br)nc23)c(C)c1 | 1.01 |
| COc1cccc(CSc2nnc3c(=O)n(-c4ccc(Br)cc4)ccn23)c1 | 19.07 |
| COc1ccccc1-n1ccn2c(SCc3cccc(Cl)c3)nnc2c1=O | 1.65 |
| COc1cccc(-n2ccn3c(SCC(=O)Nc4cc(F)ccc4F)nnc3c2=O)c1 | 7.1 |
| Cc1ccc(C(=O)C(C)Sc2nnc3c(=O)n(-c4ccc(F)c(F)c4)ccn23)cc1C (centres undefined) | 2.5 |
| Cc1nc(-c2ccccc2)cc2nn(CC(=O)Nc3ccc4c(c3)OCO4)c(=O)n12 | 0.14 |
| COc1ccc(N2CCN(C(=O)Cn3nc4c(Sc5cccc(C)c5)nccn4c3=O)CC2)cc1 | 1.08 |
| O=C(CSc1nc2ccccc2n2cnnc12)NCc1ccccc1Cl | 0.3 |
| Cc1cc2nn(CC(=O)Nc3ccc(F)cc3F)c(=O)n2c(Nc2ccc(F)c(C)c2)n1 | 11.92 |
| Cc1ccc(-c2ccc3nn(CC(=O)NCc4ccc(Cl)cc4)c(=O)n3n2)cc1C | 6.17 |
| CCc1ccccc1NC(=O)Cn1nc2n(CCC(C)C)c(=O)c3sccc3n2c1=O | 8.44 |
| CSc1cccc(NC(=O)Cn2nc3ccc(C(=O)NCc4ccccc4)cn3c2=O)c1 | 7.13 |
| O=C(Cn1nc2c(N3CCOCC3)nccn2c1=O)Nc1ccccc1Br | 4.41 |
| CC(C)CCNC(=O)CSc1nnc2c(=O)n(Cc3ccc(F)cc3)ccn12 | 1.44 |
| Cc1c(Cl)cccc1-n1ccn2c(SCC(=O)c3c[nH]c4ccccc34)nnc2c1=O | 2.26 |
| Cc1cc2nn(CC(=O)NCc3ccco3)c(=O)n2c(Nc2ccc(C)c(F)c2)n1 | 7.51 |
| COc1cccc(CNC(=O)CSc2nnc3c(=O)n(-c4ccccc4)ccn23)c1OC | -1.2 |
| CCCCn1c(=O)c2sccc2n2c(CCC(=O)NC(C)C34CC5CC(CC(C5)C3)C4)nnc12 (centres undefined) | -2.51 |
| O=C(Cn1nc2ccc(SCc3ccc(Cl)cc3)nn2c1=O)NCc1ccc2c(c1)OCO2 | 13.27 |
| COc1cccc(CN(c2ccc(C(C)C)cc2)S(=O)(=O)c2cccn3cnnc23)c1 | 10.84 |
| CCCN(C)c1nccn2c(=O)n(CC(=O)Nc3cccc(SC)c3)nc12 | 8.61 |
| O=S(=O)(c1cccn2cnnc12)N(Cc1ccc(F)cc1)c1ccc(F)cc1 | 2.44 |

System: Cryptococcus neoformans
Details: Concentration 32 ug.mL-1; ASSAY_TEST Inhibition of Fungal Growth; detection method Resazurin; Absorption (OD600-OD570); plate type 384well; NBS; CORNING #3640

| Compound | Inhibition [%] |
| --- | --- |
| O=C(Cn1nc2c(N3CCOCC3)nccn2c1=O)N1CCN(c2ccccc2F)CC1 | -5.23 |
| Cc1ccccc1Cn1nc2ccc(-c3ccccc3)nn2c1=O | -8.99 |
| COc1cccc(Oc2nccn3c(=O)n(CC(=O)NCc4ccc(SC)cc4)nc23)c1 | -5.89 |
| CCc1ccc(N(Cc2ccccc2C)S(=O)(=O)c2cccn3c(CC)nnc23)cc1 | -7.67 |
| CC(C)(C)NC(=O)Cn1nc2n(Cc3cccs3)c(=O)c3sccc3n2c1=O | -8.9 |
| Cc1ccc(C)c(NC(=O)Cn2nc3c4cc(-c5ccc(C)c(C)c5)nn4ccn3c2=O)c1 | -22.88 |
| CCc1nnc2c(S(=O)(=O)N(Cc3cccc(C)c3)c3ccc(C(C)C)cc3)cccn12 | -9.13 |
| COc1ccc(-c2cc3c4nnc(SCC(=O)Nc5cccc(Cl)c5C)n4ccn3n2)cc1 | -18.63 |
| Cc1cc2nn(CC(=O)N3CCCc4ccccc43)c(=O)n2c(Nc2ccc(F)cc2)n1 | -3.85 |
| CCOc1ccc(-n2ccn3c(SC(C)C(=O)Nc4ccc(OC)cc4)nnc3c2=O)cc1 (centres undefined) | -11.44 |
| COc1ccc(-c2cc3c4nn(CC(=O)Nc5ccccc5OC)c(=O)n4ccn3n2)cc1 | -14.32 |
| Cc1ccc(C)c(CSc2nnc3c(=O)n(-c4ccc(F)c(F)c4)ccn23)c1 | -4.36 |
| CCCCN(CC)c1ccc2nnc(CCc3nc(-c4ccc5c(c4)OCO5)no3)n2n1 | -4.25 |
| CN(C(=O)Cn1nc2n(Cc3ccco3)c(=O)c3sccc3n2c1=O)c1ccccc1 | -9.74 |
| COc1ccc(NC(=O)Cn2nc3ccc(SC(C)(C)C)nn3c2=O)cc1Cl | -9.98 |
| CC1CCCN(c2nccn3c(=O)n(CC(=O)Nc4ccc5c(c4)OCO5)nc23)C1 (centres undefined) | -11.4 |
| Cc1ccc(-c2ccc3nnc(CCC(=O)NCc4ccc(Br)cc4)n3n2)cc1 | -7.91 |
| Cc1ccc(Sc2nccn3c(=O)n(CC(=O)Nc4ccccc4Br)nc23)c(C)c1 | -20.06 |
| COc1cccc(CSc2nnc3c(=O)n(-c4ccc(Br)cc4)ccn23)c1 | -13.83 |
| COc1ccccc1-n1ccn2c(SCc3cccc(Cl)c3)nnc2c1=O | -7.59 |

| Compound | Inhibition [%] |
| --- | --- |
| COc1cccc(-n2ccn3c(SCC(=O)Nc4cc(F)ccc4F)nnc3c2=O)c1 | -8.94 |
| Cc1ccc(C(=O)C(C)Sc2nnc3c(=O)n(-c4ccc(F)c(F)c4)ccn23)cc1C (centres undefined) | -3.72 |
| Cc1nc(-c2ccccc2)cc2nn(CC(=O)Nc3ccc4c(c3)OCO4)c(=O)n12 | -7.69 |
| COc1ccc(N2CCN(C(=O)Cn3nc4c(Sc5cccc(C)c5)nccn4c3=O)CC2)cc1 | -17.29 |
| O=C(CSc1nc2ccccc2n2cnnc12)NCc1ccccc1Cl | -14.6 |
| Cc1cc2nn(CC(=O)Nc3ccc(F)cc3F)c(=O)n2c(Nc2ccc(F)c(C)c2)n1 | -8.52 |
| Cc1ccc(-c2ccc3nn(CC(=O)NCc4ccc(Cl)cc4)c(=O)n3n2)cc1C | -11 |
| CCc1ccccc1NC(=O)Cn1nc2n(CCC(C)C)c(=O)c3sccc3n2c1=O | -17.68 |
| CSc1cccc(NC(=O)Cn2nc3ccc(C(=O)NCc4ccccc4)cn3c2=O)c1 | -20.24 |
| O=C(Cn1nc2c(N3CCOCC3)nccn2c1=O)Nc1ccccc1Br | -7.57 |
| CC(C)CCNC(=O)CSc1nnc2c(=O)n(Cc3ccc(F)cc3)ccn12 | -7.36 |
| Cc1c(Cl)cccc1-n1ccn2c(SCC(=O)c3c[nH]c4ccccc34)nnc2c1=O | -4.72 |
| Cc1cc2nn(CC(=O)NCc3ccco3)c(=O)n2c(Nc2ccc(C)c(F)c2)n1 | -7.03 |
| COc1cccc(CNC(=O)CSc2nnc3c(=O)n(-c4ccccc4)ccn23)c1OC | -16.17 |
| CCCCn1c(=O)c2sccc2n2c(CCC(=O)NC(C)C34CC5CC(CC(C5)C3)C4)nnc12 (centres undefined) | -27.66 |
| O=C(Cn1nc2ccc(SCc3ccc(Cl)cc3)nn2c1=O)NCc1ccc2c(c1)OCO2 | -15.83 |
| COc1cccc(CN(c2ccc(C(C)C)cc2)S(=O)(=O)c2cccn3cnnc23)c1 | -11.09 |
| CCCN(C)c1nccn2c(=O)n(CC(=O)Nc3cccc(SC)c3)nc12 | -6.21 |
| O=S(=O)(c1cccn2cnnc12)N(Cc1ccc(F)cc1)c1ccc(F)cc1 | -6.17 |
